# Screening data (PubChem BioAssay)
# Shown is part of a subset that was picked to be rich in hits.
# PL biosyn Enam = phospholipid synthesis inhibitors, CHO cells, primary screen, ZR-82 cells, Enamine library, screen 3 | ZR-82 CHO cells, pyrene fatty acid UV survival, CellTiter Blue; peroxisome-deficient CHO-K1 mutant line; plus DGAT-1, DGAT-2 and ACAT inhibitors | calls only at 10 µM | 20,000 tested, 0.4% active | AID 1347385, 2020;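 active = cell survival signal 2 SD away from solvent-only control wells, confirmed on one or two retests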;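 note: 3 h compound exposure then viability read about one day after UV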
# * marks the source's active call; other numbers are inactive results; i = inactive; + = active, no number.
SMILES,PL biosyn Enam
CN=c1scc(-c2cc3ccccc3o2)n1/N=C/c1cccc(C(F)(F)F)c1,i
CN(C)c1ccc(N=Cc2cc([N+](=O)[O-])ccc2OC(F)F)cc1,i
CC(C)NC(=S)N/N=C/C1=CCC2CC1C2(C)C (centres undefined),+
O=C1Nc2ccc([N+](=O)[O-])cc2C12NNc1ccccc1O2 (centres undefined),+
Cc1nc(-c2coc3c(I)c(O)ccc3c2=O)cs1,i
Nc1ncc(Cc2ccc(F)cc2)s1,i
Cc1nnc(SCC(=O)N2CC3(C)CC2CC(C)(C)C3)s1 (centres undefined),i
Oc1[nH]c2ccc(Br)cc2c1N=Nc1ccccn1,i
O=c1cc(CSc2nnc3ccccn23)c2cc3c(cc2o1)CCC3,i
CN(C)c1ccc(C=Nc2ccc(N=Cc3ccc(N(C)C)cc3)cc2)cc1,i
Cn1c(SCC23CC4CC(CC(C4)C2)C3)nc2sc3c(c2c1=O)CCCC3,i
NC(=S)N/N=C/c1c[nH]c2ccccc12,i
O=[N+]([O-])c1ccc(N/N=C2\CCCCc3ccccc32)cc1,+
C=CCN1C(=O)/C(=N\N=C\c2c[nH]c3ccccc23)c2ccccc21,+
Cn1c(-c2ccccc2)c(/C=N/Nc2nncc3ccccc23)c2ccccc21,+
FC(F)Oc1ccc(-c2nnc(SCCCSc3nnc(-c4ccc(OC(F)F)cc4)o3)o2)cc1,i
CC1=C(C)CC(C(=O)O)C(C(=O)O)C1 (centres undefined),i
O=c1cc(CSc2nnc(NC3CC3)s2)nc2sccn12,i
Cc1nc(N)sc1N=Nc1c(Cl)cc(Cl)cc1Cl,i
Nc1ccc([N+](=O)[O-])cc1C(F)(F)F,i
CCOC(=O)C1=C(CSCC(=O)O)NC(=O)NC1,i
Nc1cc(=O)[nH]c(SCC(=O)c2ccco2)n1,i
O=C1C(=O)N(CN2CCCC2c2nc3ccccc3s2)c2ccccc21 (centres undefined),i
CC1CCc2c(C(=O)O)csc2C1 (centres undefined),i
O=C(C(=NNc1cccc([N+](=O)[O-])c1)c1nc2ccccc2[nH]1)c1ccccc1,i
SMILES,PL biosyn Enam
c1coc(-c2nnc(SCc3cn4ccccc4n3)n2C2CCCCC2)c1,i
CC1(C)C2CC=C(/C=N/NC(=S)Nc3cccnc3)C1C2 (centres undefined),i
C=CCOC(=O)CC1Sc2ccccc2NC1=O (centres undefined),i
O=[N+]([O-])c1cc(S(=O)(=O)C(F)(F)F)ccc1Sc1nc2ccccc2o1,i
COCCNC(=S)N/N=C/c1cccs1,i
C=CCN=c1scc(-c2cc3ccccc3o2)n1/N=C/c1ccccc1Br,i
Cc1[nH]c2ccccc2c1N=Nc1ccc(SC(F)F)cc1,+
COc1ccc2c(Cn3cc(C(F)(F)F)ccc3=O)cc(=O)oc2c1,i
CN(C)C(CNc1ncnc2sccc12)c1cccs1 (centres undefined),i
Cc1sc2ncnc(NC3CCC(O)CC3)c2c1C (centres undefined),i
O=S(=O)(N/N=C/c1c[nH]c2ccccc12)c1ccc(Br)cc1,i
C(=N\N1CCN(C(c2ccccc2)c2ccccc2)CC1)/c1c(-c2ccccc2)nc2ccccn12,i
CCOC(=O)c1c(C)[nH]c(C(=O)CSc2nc(C)nc3sc4c(c23)CCC4)c1C,i
Cc1ccc(C(=O)C(C)Sc2nnc(-c3ccc4c(c3)OCO4)o2)cc1C (centres undefined),i
O=[N+]([O-])c1cccc2c(Br)cccc12,i
NC(=O)CN1C(=O)NC2(CCCCCCC2)C1=O,i
CN1/C(=C\C=N\N=C2c3ccccc3-c3ccccc32)C(C)(C)c2ccccc21,+
c1ccc2oc(CSc3nc4ccccc4s3)nc2c1,i
COc1ccccc1C1=CSC2=NS(=O)(=O)CCN12,i
C=CCNc1nc(C(=O)OCc2cc(=O)n3ccsc3n2)cs1,i
Cc1ccc(-c2nnc(N/N=C/c3c(-c4ccccc4)nc4ccccn34)c3ccccc23)cc1C,+
CN=c1scc(-c2ccccc2)n1/N=C/c1ccccc1Br,i
COCCN=c1scc(-c2cc(OC)c(OC)c(OC)c2)n1/N=C1\CCc2ccccc21,i
O=C1OCCC1Sc1nc2sc3c(c2c(=O)[nH]1)CCCC3 (centres undefined),i
NC(=O)C1CCN(C(=O)OCC(F)(F)F)CC1,i
SMILES,PL biosyn Enam
Cc1nc(N)sc1N=Nc1cc(C(F)(F)F)ccc1Cl,+
CC1(C)C2CC=C(/C=N/NC(N)=S)C1C2 (centres undefined),i
Cc1nc(N)sc1N=Nc1ccc(F)cc1,+
O=[N+]([O-])c1cc(S(=O)(=O)N/N=C2\CCc3ccccc32)ccc1Cl,i
CC(C)NC(=S)NN=C1CCC(C(C)(C)C)CC1 (centres undefined),i
O=C1C(=O)N(C2CCCC2)C(=O)N1Cc1cc(=O)oc2cc3c(cc12)CCC3,i
CN(C)S(=O)(=O)c1ccc(=O)n(CC(=O)N2N=C(c3ccco3)CC2c2ccco2)c1 (centres undefined),i
O=[N+]([O-])c1ccc(N=Nc2ccc(NCC(F)(F)C(F)F)cc2)c(Cl)c1,+
CCNC(=S)N/N=C/C1=CCC2CC1C2(C)C (centres undefined),i
Fc1ccc2c(c1)/C(=N\Nc1nc3ccccc3s1)CCS2,+
c1ccc(N=Nc2c3[nH]c4ccccc4nc-3c3ccccc23)cc1,+
Cc1sc2ncnc(NCC(C)O)c2c1C (centres undefined),i
CCCCN1C(=O)CNC1=S,i
O=C(O)c1nccnc1C(=O)N1CCOCC1,i
Fc1ccc(NC(=S)Nc2ccc(Cl)c(Cl)c2)cc1Cl,i
O=C1Nc2ccc(Br)cc2C12NNc1ccccc1O2 (centres undefined),+
Clc1ccccc1/C=N/NC1=Nc2cccc3cccc1c23,i
CN(C)c1ccc(N=Cc2sc3ccccc3c2Cl)cc1,i
Brc1ccc(/C=N/NC2=Nc3cccc4cccc2c34)cc1,i
CCN(CC)S(=O)(=O)c1ccc(N/N=C2\CCSc3ccc(F)cc32)nc1,i
OCCCNc1ncnc2sccc12,i
Clc1ccc(CCCc2nc3ccc(Cl)cc3[nH]2)c(Cl)c1,i
CN=c1scc(-c2ccccc2F)n1/N=C/c1ccccc1,i
C=CCNC(=S)N/N=C1\CCc2ccccc21,i
O=C(N/N=C1\CCSc2ccc(F)cc21)C1COc2ccccc2O1 (centres undefined),i
O=S(=O)(c1ccc(N2CCOCC2)c(N=Cc2c(F)c(F)c(F)c(F)c2F)c1)N1CCOCC1,i
CCN(CC)S(=O)(=O)c1ccc(N=Nc2c(O)[nH]c3c(C)cc(C)cc23)nc1,i
S=C(NCCCN1CCOCC1)N/N=C/c1ccsc1,i
c1ccc(NNC2=Nc3cccc4cccc2c34)cc1,+
